Measured values published in PubChem BioAssay (Tox21).
Inconclusive results are not listed. A call without a number means that no potency is given here. The source made the active and inactive calls. Calls follow the shape of the dose curve; as a rule, active = well fitted cell-killing curve with a large enough effect in the repeat runs; inconclusive = weak or mixed curves, or effect the other way; inactive = flat fitted curve, though single readings scatter.

Experiment: Caspase-3/7 induction in HepG2 cells by small molecules, qHTS cell viability counter screen (AID 1346981); also: nearly all actives have a fitted effect of over 30% in size
Details: CellTiter-Fluor fluorescence, 17 h; series mostly up to 92.4 µM
From the text: U.S. Tox21 Program National Center for Advancing Translational Sciences [NCATS] NIH Chemical Genomics Center [NCGC] U.S. Environmental Protection Agency [EPA] National Institutes of Environmental Health Sciences [NIEHS] National Toxicology Program [NTP] U.S. Food and Drug Administration [FDA] Tox21 Assay Overview: Apoptosis is a process of programmed cell death and plays a central role in the development of multicellular organisms. It is a highly regulated process and induces cell death by activating caspases, which are the members of cysteine aspartic acid-specific protease (caspase) family. Caspases involved in apoptosis are classified by their mechanism of action as initiator caspases (caspase-2, -8, -9 and -10) and executioner caspases (caspase-3, -6, and -7). Inhibition of apoptosis results in number of cancers, autoimmune diseases, inflammatory diseases and viral infection. To identify small molecule compounds that induce apoptosis, a homogeneous, luminescent Caspase-Glo 3/7 assay was used. Wild type HepG2 cells were used to screen Tox21 libraries for identifying caspase-3/7 activity inducers. Also cytotoxicity of the compounds was tested in parallel by measuring the cell viability using CellTiter-Fluor assay system in the same wells.
Tox21 Assay Protocol Summary: HepG2 cells were dispensed at 2,000 per well in 5uL of culture medium into white solid bottom 1536-well plates (Corning Life Sciences, Corning, NY) using a Multidrop Combi (Thermo Scientific, Waltham, MA) dispenser. The assay plates were incubated at 37 C and 5% CO2 for 5hr, and then 23nL of compounds dissolved in DMSO and positive control were transferred using a Pintool station ([…], San Diego, CA). The assay plates were incubated at 37C and 5% CO2 for 17hr. For cytotoxicity read, after 16hr incubation at 37C, 1uL CellTiter-Fluor reagent (Promega Corporation, Madison, WI) was added to each well of the assay plates using Flying Reagent Dispenser (FRD, Aurora Discovery, San Diego, CA). After 1hr incubation at 37C and 5% CO2, the fluorescence signal was quantified using a ViewLux plate reader (PerkinElmer, Shelton, CT).
Potency is read from the fitted curve at half-maximal effect.

SMILES	Potency
O=Cc1c2ccccc2c(Cl)c2ccccc12	inactive
C=C(C)C(=O)OCCOCCOC(=O)C(=C)C	inactive
CC(CO)CO	inactive
CCCCC(CC)CN (stereo not given)	inactive
CC[N+](CC)(CCNC(=O)C(=O)NCC[N+](CC)(CC)Cc1ccccc1Cl)Cc1ccccc1Cl	inactive
CN(C(=O)CN(CCO)CC(=O)N(C)C(C)(C)Cc1ccccc1)C(C)(C)Cc1ccccc1	inactive
C[C@@H](O[C@H]1OCCN(Cc2n[nH]c(=O)[nH]2)[C@H]1c1ccc(F)cc1)c1cc(C(F)(F)F)cc(C(F)(F)F)c1	29.8 µM (active)
CCOc1cccc(-n2cc(C(=O)N3CCN(c4cc(C(=O)O)c5ccccc5c4)CC3)nc2-c2ccc(C)cc2)c1	inactive
CCCCCC[C@@H](O)C/C=C\CCCCCCCC(=O)O	inactive
C=C1c2cccc(O)c2C(O)=C2C(=O)[C@]3(O)C(O)=C(C(N)=O)C(=O)[C@@H](N(C)C)[C@@H]3[C@@H](O)[C@H]12	inactive
CN1C(=O)N(c2ccccc2Br)Cc2cnc(Nc3ccc4c(c3)OCC(CO)O4)nc21 (stereo not given)	15.4 µM (active)
CC1(C)[C@@H](OC(=O)CCC(=O)O)CC[C@]2(C)[C@H]3C(=O)C=C4[C@@H]5C[C@@](C)(C(=O)O)CC[C@]5(C)CC[C@@]4(C)[C@]3(C)CC[C@@H]12	inactive
CC(O)c1ccccc1 (stereo not given)	inactive
CCCC(=O)C(=O)O	inactive
CC(=O)Nc1ccc(C)cc1C	inactive
CCC(C)COC(C)=O (stereo not given)	inactive
C[C@H]1C[C@H](O)c2ccsc2S1(=O)=O	inactive
Oc1cc2c(cc1O)[C@H]1c3ccc(O)c(O)c3OC[C@@]1(O)C2	55.1 µM (active)
CCCCCCCC/C=C\CCCCCCCCCCCC(=O)O	inactive
Nc1nc2ccc([N+](=O)[O-])cc2s1	61.1 µM (active)

SMILES	Potency
O[C@@H]1CO[C@H]2[C@@H]1OC[C@@H]2O	inactive
CC1(C)S[C@@H]2[C@H](NC(=O)C(c3ccccc3)S(=O)(=O)O)C(=O)N2[C@H]1C(=O)O (stereo not given in full)	inactive
CC(C)(C)CC(=O)OCC(=O)[C@@]1(O)CC[C@H]2[C@@H]3CCC4=CC(=O)C=C[C@]4(C)[C@H]3[C@@H](O)C[C@@]21C	inactive
CC(C)(c1ccccc1)c1ccccc1	inactive
CCOC(=O)C1=C(C)NC(C)=C(C(=O)OC)C1c1cccc(Cl)c1Cl (stereo not given)	inactive
O=c1cc(-c2ccccc2)oc2cc(O)cc(O)c12	54.5 µM (active)
O=C=Nc1ccc(Cl)c(Cl)c1	inactive
O=[N+]([O-])c1ccc(Nc2ccc(Nc3ccccc3)c(S(=O)(=O)O)c2)c([N+](=O)[O-])c1	61.1 µM (active)
Cc1cccc(O)c1N	inactive
Cc1c(C)c2c(c(C)c1OC(=O)CCC(=O)OCCO)CC[C@@](C)(CCC[C@H](C)CCC[C@H](C)CCCC(C)C)O2	inactive
O=[N+]([O-])c1ccc(O/N=C/c2cc(Br)c(O)c(Br)c2)c([N+](=O)[O-])c1	27.2 µM (active)
C[C@H]1c2cccc(O)c2C(O)=C2C(=O)[C@]3(O)C(O)=C(C(N)=O)C(=O)[C@@H](N(C)C)[C@@H]3[C@@H](O)[C@@H]21	inactive
C[C@]12CC[C@@H]3c4ccc(O)cc4CC[C@H]3[C@@H]1CC[C@@H]2OC(=O)CCC1CCCC1	inactive
OC[C@H]1O[C@@H](n2cnc3c(=S)nc[nH]c32)[C@H](O)[C@@H]1O	inactive
CCOC(=O)c1ccc(I)cc1	inactive
CC(CN(C)C)C(C)(O)Cc1ccc(Cl)cc1 (stereo not given)	inactive
C=C1CCC2CC1C2(C)C (stereo not given)	inactive
COc1cc(Nc2c(C#N)cnc3cc(OCCCN4CCN(C)CC4)c(OC)cc23)c(Cl)cc1Cl	13.3 µM (active)
FC(F)(F)c1ccccc1Cl	inactive
CC1(C)O[C@@H]2C[C@H]3[C@@H]4C[C@H](F)C5=CC(=O)C=C[C@]5(C)[C@H]4[C@@H](O)C[C@]3(C)[C@]2(C(=O)CO)O1	inactive
